The text below walks through data of PubChem BioAssay (Tox21).

The structures appear in SMILES notation. Values joined by “and” are separate entries in the source; they are usually repeats but may differ in a detail not shown here. Equal values may be shown once. Results filed as inconclusive are left out. A call without a number means that no potency is given here. Active and inactive are the calls of the source. The call rests on the fitted dose curve; in most records, active means well fitted cell-killing curve with a large enough effect in the repeat runs; inconclusive means weak or mixed curves, or effect the other way; inactive means no such curve, though single readings can be large or run the other way.
Potency means the concentration at half of the fitted maximal effect.

The experiment in a line: qHTS assay to identify small molecule agonists of the RXR signaling pathway - cell viability counter screen (AID 1159529). Further: nearly all actives have a fitted effect of over 50% in size. The following applies: RXR-alpha-bla HEK293T viability, CellTiter-Glo, 16 h; series mostly up to 76.8 µM. The source says:
National Center for Advancing Translational Sciences [NCATS]
NIH Chemical Genomics Center [NCGC]
U.S. Environmental Protection Agency [EPA]
National Institutes of Environmental Health Sciences [NIEHS]
National Toxicology Program [NTP]
U.S. Food and Drug Administration [FDA]
The Retinoid X receptor (RXR), a nuclear hormone receptor expressed in liver, spleen, placenta, epidermis, central nervous system. These receptors are able to form homo and heterodimers with other nuclear receptors and due to this heterodimerizing ability, RXR functions as master regulators producing diverse physiological effects. Three subtypes of RXR exist; alpha, beta and gamma. Retinoid X receptor alpha (RXR-alpha) has potential roles in metabolic signaling pathways, skin alopecia, dermal cysts, cardiac development, insulin sensitization etc. Therefore screening environmental chemicals on RXR-alpha signaling can be used for the studies focused on such therapeutic applications. For quantification of RXR-alpha ligands signaling, GeneBLAzer RXR alpha-UAS-bla HEK 293T (Life Technologies, Carlsbad, CA) cells containing a beta-lactamase reporter-gene under control of Retinoid X receptor-alpha response element were used to screen Tox21 10K library. The cytotoxicity of the Tox21 compound library against the RXR-alpha HEK 293T cell line was tested in parallel by measuring cell viability using CellTiter-Glo assay (Promega Corporation, Madison, WI) in the same wells.
Tox21 Assay Protocol Summary:
RXR-alpha HEK 293T cells were dispensed at 2,000 cells/6 uL of assay medium containing 2% charcoal-stripped FBS using a Multidrop Combi (ThermoFisher Scientific, Waltham, MA) dispenser. The assay was performed in black wall/clear-bottom 1536-well plates (Greiner Bio-One North America Inc. Monroe, NC). Tetraoctyl ammonium bromide was used as a positive control in the cytotoxicity screen. After the assay plates were incubated at 37 C and 5% CO2 for 5 hr, 23 nL of compounds dissolved in DMSO, positive control or DMSO only were transferred to the assay plate by a Pintool station (Kalypsys, San Diego, CA). The assay plates were incubated at 37 C and 5% CO2 for 16 hr. One uL of LiveBLAzer B/G FRET substrate (Life Technologies) was added using a Flying Reagent Dispenser (FRD) (Aurora Discovery, San Diego, CA) and the plates were incubated at room temperature for 2 hr. Fluorescence intensity (405 nm excitation, 460/530 nm emission) was measured using an Envision plate reader (PerkinElmer, Shelton, CT). For cytotoxicity, 4 uL/well of CellTiter-Glo reagent was added into the assay plates using an FRD. After 30 min incubation at room temperature, the luminescence intensity was measured using a ViewLux plate reader (PerkinElmer).
In the case of `CC(=O)OC(OC(C)=O)c1ccc([N+](=O)[O-])o1`, the Potency is 49.8 µM (active).

On to `C=CC(=C)CC/C=C(\C)CCC=C(C)C`, for which the activity change, negative = cytotoxicity is -8.98% [at 15.8 µM] (inactive).

With `CC(C)C(=O)OCc1ccccc1`, the Potency result is “inactive”.

`CC(C)N=C(N)/N=C(\N)Nc1ccc(Cl)cc1`: the Potency entry was “inactive”.

As for `CC1=C(/C=C/C(C)=C/C=C/C(C)=C\C=O)C(C)(C)CCC1`, the Potency is 52 µM (active).

In the case of `CC(C)=CC1CC(C)CCO1` (stereo not given), the Potency entry was “inactive”.

Turning to `C[Si](C)O[Si](C)C`, the Potency entry was “inactive”.

As to `CCOCN(C(=O)CS(=O)(=O)O)c1c(C)cccc1CC`, the Potency entry is “inactive”.

With `Clc1ccc(C(Cn2ccnc2)OCc2c(Cl)cccc2Cl)c(Cl)c1` (stereo not given), the Potency was 26.8 µM (active).

For `O=C(O)Cc1ccc(OCCNC[C@H](O)c2ccccc2)cc1`, the Potency entry was “inactive”.

Turning to `CCCCCCCCCCCCCCCCCO`, the activity change, negative = cytotoxicity is -0.179% [at 15.8 µM] (inactive).

Turning to `CC(=O)O[C@@H]1C[C@@H]2CC[C@@]1(C)C2(C)C`, the Potency result is “inactive”.

As to `COc1ccc(C#N)cc1`, the Potency result was “inactive”.

Turning to `Clc1ccccc1CN1CCc2sccc2C1`, the Potency entry is “inactive”.

Take `CC=O`: the Potency is 14.4 µM (active).

In the case of `CC(=O)c1ccccc1N`, the Potency result is “inactive”.

As to `C/C=C/c1ccc(OC)c(OC)c1`, the Potency entry was “inactive”.

Turning to `CCc1c(C(=O)O)c(=O)cnn1-c1ccc(Cl)cc1`, the Potency result was “inactive”.

For the compound `Cc1nc(Nc2ncc(C(=O)Nc3c(C)cccc3Cl)s2)cc(N2CCN(CCO)CC2)n1`, the Potency entry was “inactive”.

For `O[C@@H](c1cc(C(F)(F)F)nc2c(C(F)(F)F)cccc12)[C@H]1CCCCN1`, the Potency was 15.1 µM (active).

For the compound `CCc1ccc(C)nc1`, the Potency entry is “inactive”.

As to `CCC(C)c1ccccc1` (stereo not given), the Potency entry was “inactive”.

As to `Clc1nc2ccccc2s1`, the Potency result was “inactive”.

`CCCCCCCCCCCCN(CCO)CCO`: the Potency was 24.4 µM (active).

Take `CCOCOCC`: the Potency result is “inactive”.

For `CC1(C)C(=O)N(Br)C(=O)N1Br`, the Potency entry was “inactive”.

`CCN=C1C=CC(=C(c2ccc(N(CC)CC)cc2)c2ccc(N(CC)CC)cc2)c2ccccc21`: the Potency was 15.4 µM (active).

For the compound `CCc1cccc(CC)c1N(COC)C(=O)CS(=O)(=O)O`, the Potency entry was “inactive”.

On to `c1cc(OCC2CO2)cc(OCC2CO2)c1` (stereo not given), for which the Potency was 48.6 µM (active).

As to `O=C(O)CCCCCCC(=O)O`, the Potency result is “inactive”.

As for `CCc1c(Br)c(Br)c(Br)c(Br)c1Br`, the Potency entry was “inactive”.

Take `O=C(O)CC(=O)O`: the Potency result was “inactive”.

Take `C/C=C/C=N/NC(=O)c1ccncc1`: the Potency entry was “inactive”.

Turning to `CC1=CP(=O)(c2ccccc2)CC1` (stereo not given), the Potency result was “inactive”.

On to `C=CC(=C)CCC=C(C)C`, for which the Potency result is “inactive”.

As for `CCN1CCN(c2cc(-c3ccc(F)cc3)c3c(n2)CCCCCC3)CC1`, the activity change, negative = cytotoxicity was -22.5% [at 15.8 µM] (inactive).

Take `S=C(SSSSSSC(=S)N1CCCCC1)N1CCCCC1`: the Potency was 0.606 µM (active).

For the compound `CO[C@H]1C=CO[C@@]2(C)Oc3c(C)c(O)c4c(O)c(cc(O)c4c3C2=O)NC(=O)/C(C)=C\C=C/[C@H](C)[C@H](O)[C@@H](C)[C@@H](O)[C@@H](C)[C@H](OC(C)=O)[C@@H]1C`, the Potency was 12.4 µM (active).

For the compound `CC1=C(/C=C/C(C)=C/C=C/C(C)=C/C(=O)Nc2ccc(O)cc2)C(C)(C)CCC1`, the Potency was 35.6 µM (active) and 12 µM (active).

Turning to `C[C@@]12C(=O)OC(=O)[C@]1(C)C1CCC2O1`, the Potency result is “inactive”.
